Source: PubChem (National Center for Advancing Translational Sciences (NCATS))
A549 tox: Nrf2 qHTS screen for inhibitors: counterscreen for cytotoxicity | A549 ARE-Fluc cells, CellTiter-Fluor viability, 18-24 h | Potency, µM (top dose mostly 46 µM), for inactives: at the top dose activity change, negative = cytotoxicity, actives largely listed as inhibitors | hit rate 0.16% among 390,000; also: potency is read from the fitted curve at half-maximal effect; % is scaled to controls: 0 for no effect and ±100 for the full control effect
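A549 ARE-Fluc cells in 5% FBS OPTI-MEM, 5000 cells/well, rested 2 h then exposed to compounds in concentration-response for 18-24 h at 37 °C. Viability by CellTiter-Fluor fluorescence (Ex 405/Em 525) after 30 min; luciferase luminescence (BugLite, 15 min, RT) read afterwards.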
miR-21 act: qHTS Assay for Modulators of miRNAs and/orActivators of miR-21 | HeLa miR-21 FLuc reporter, luciferase, 48 h | Potency, µM (series often up to 38.3 µM), for inactives: at the top dose activity change, positive = activation, most hits filed as activators | 340,000 tested, under 10 active;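 also: % of control where 0% means no effect; miR-21 action dims this reporter so a rising signal means less miR-21 action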
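HeLa cells stably expressing CMV-driven firefly luciferase with a downstream miR-21 binding sequence, endogenously expressing miR-21, were treated with titrations (up to about 40uM final) for 48 hours at 37 degree Celsius. Luciferase luminescence was read after lysis.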
Mito fusion act: qHTS Assay for Small Molecule Inhibitors of Mitochondrial Division or Activators of Mitochondrial Fusion; S. cerevisiae fusion-defective mutant growth rescue, CellTiterGlo 48 h; Potency, µM (top dose mostly 46.1 µM), without a hit: at the highest dose growth rescue (activation), hits mostly activators; hit rate 0.23% among 320,000; AID 485298, 2010; also: potency is read from the fitted curve at half-maximal effect; % of control where 0% means no effect; nearly all actives have a fitted effect of over 45% in size
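Temperature-sensitive fusion-defective S. cerevisiae (e.g. fzo1-1, mgm1-5) were grown with compound in YPEG medium (3% ethanol, 3% glycerol) for 48 hours at 37C. Growth rescue was measured as viability by CellTiterGlo luminescence after 10 minutes at ambient.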
Nrf2 inh: Nrf2 qHTS screen for inhibitors; A549 ARE-Fluc reporter, luciferase luminescence, 18-24 h; Potency, µM (titrated, usually from 46 µM), inactives show top-dose activity change, negative = inhibition, usual class: inhibitors; hit rate 2.1% among 360,000; also: potency is read from the fitted curve at half-maximal effect; % is scaled to controls: 0 for no effect and ±100 for the full control effect; nearly all actives have a fitted effect of over 60% in size
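A549 ARE_Fluc cells (5000/well, 5% FBS OPTI-MEM) pre-incubated 2 h, then treated with compounds 18-24 h at 37C/5% CO2 in concentration-response. CellTiter-Fluor viability read first; BugLite luciferase luminescence after 15 min at room temperature gives Nrf2 activity.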
Nrf2 ARE act: qHTS of Nrf2 Activators; AREc32 ARE-luciferase reporter (MCF7-derived line), luminescence, 24 h; AID 624171, 2012; hit rate 0.31% among 410,000; Potency, µM (series often up to 46.1 µM), without a hit: top-dose activation, hits mostly activators; also: potency is read from the fitted curve at half-maximal effect; % of control where 0% means no effect; nearly all actives have a fitted effect of over 65% in size
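AREc32_Fluc, 1000 cells/well, OPTI-MEM + 5% FBS, o/n 37 deg C 5% CO2; 23 nL cpd by pin tool, 24 hr; Steady-Glo 30 min RT, luminescence.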
Active calls of the source: *; u = inconclusive; x = no result given; [ ] = another dose, or the depositor's remark. Hits are enriched below; roughly 2.3% of the tested compounds scored in any of these assays. Calls follow the shape of the dose curve; as a rule, active = well fitted curve in the direction sought with a large enough effect; inconclusive = small, poorly fitted or top-dose-only effect, or another doubt; inactive = no such curve, though single readings can be large; an effect the other way counts as inactive or inconclusive.

SMILES	A549 tox	miR-21 act	Mito fusion act	Nrf2 inh	Nrf2 ARE act
COc1ccc(NC(=O)CSCC(=O)N2c3ccccc3CCc3ccccc32)cc1	16%	-2%	u	-19%	3%
CCOC(=O)c1c(C)[nH]c(C(=O)Nc2ccc(NC(C)=O)cc2)c1C	2%	20%	-5%	8.2µM*	2%
Cc1ccc(-c2csc3ncnc(NCCN4CCOCC4)c23)cc1	0%	21%	-25%	u	0%
COc1ccc(Nc2nc(N3CCCC3)nc3ccccc23)c(OC)c1	18µM*	22%	-3%	u	23%
CCOC(=O)c1sc2nc(C)nc(NCc3ccccc3OC)c2c1C	-11%	-4%	-6%	21µM*	0%
O=C(Oc1ccccc1N1C(=O)C2CCCCC2C1=O)c1ccccc1 (stereo not drawn)	1%	-1%	4%	-18%	-1%
COc1cccc(N2CCN(C(=O)C3CCCN(S(=O)(=O)c4cccc5nsnc45)C3)CC2)c1 (stereo not drawn)	-10%	1%	x	16µM*	0%
Cc1cccc(-c2nc(CSCC(=O)N3CCN(c4ccccn4)CC3)c(C)o2)c1	-9%	18%	0%	21µM*	0%
Cc1sc(NC(=O)Cc2ccc3c(c2)OCO3)nc1-c1ccc2c(c1)CCN2C(=O)c1ccccc1F	2%	-28%	-3%	u	3%
O=C(O)[C@@H]1C[C@H](C(=O)O)N1	2%	x	u	13%	x
Cc1ccc2c(=O)c(C(=O)c3ccccc3)cn(CC(=O)Nc3ccc4c(c3)OCCO4)c2n1	0%	-12%	x	u	-1%
C=CC[C@H](CC(=O)N(CCO)Cc1ccccc1)C(=O)NC[C@H](OC(=O)[C@@H](CC=C)Cc1ccc(F)cc1)c1ccccc1	u	x	x	18µM*	-5%
O=C1Cc2cc(S(=O)(=O)N3CCN(c4ccc(Cl)cc4)CC3)ccc2N1	15%[92.2 µM]	x	x	-8%[92.2 µM]	x
COc1ccc2c(c1)CCc1c(C(=O)Nc3ccn(Cc4ccc(C)cc4)n3)noc1-2	-25%	-5%	0%	16µM*	0%
COc1ccc(CN(Cc2ccccc2)C(=O)CN2CCN(C)CC2)cc1COc1ccc(NC(C)=O)cc1	-2%	x	x	-12%	x
C=C1Nc2ccccc2C(=O)N1c1ccc(C(=O)N2CCN(C(=O)c3ccco3)CC2)cc1	7%	x	x	0%	x
Cc1ccc2nc(-c3ccc(NC(=O)COC(=O)c4ccc(Br)o4)cc3)sc2c1	-12%	-30%	0%	u	0%
COc1cccc(C2CC(c3cccc(NS(C)(=O)=O)c3)=NN2C(=O)c2ccccc2)c1OC (stereo not drawn)	u	8%	-11%	u	3%
COC(=O)C(C)Nc1cccc(Br)c1 (stereo not drawn)	1%	-1%	-2%	-1%	0%
Cc1cccc(OCC(=O)Nc2nnc(-c3ccco3)s2)c1	0%	-13%	-1%	u	7%
Cc1cccc(NC(=O)N2CC(=O)Nc3sc4c(c3C2c2ccccc2)CCCC4)c1C (stereo not drawn)	-2%	-5%	x	u	6%
O=C1N[C@@H](Cc2ccccc2)COC(=O)[C@H](Cc2ccc(F)cc2)CC/C=C/C[C@@H]1CC(=O)N(CCO)Cc1ccccc1	-5%	x	x	-29%	4%
Cc1ccc(-c2nnc(NC(=O)c3ccc([N+](=O)[O-])o3)o2)c(C)c1	u	x	1%	u	7.1µM*
CN(C)c1ccc(/C=C/c2cc[n+](C)cc2)cc1	21µM*	u	-2%	4.1µM*	3%
COc1cc(OC)c(N(C)C(=O)c2cc3c(s2)-c2ccccc2OC3)cc1Cl	-4%	-3%	x	u	-1%
SMILES	A549 tox	miR-21 act	Mito fusion act	Nrf2 inh	Nrf2 ARE act
CC(C)C(=O)Nc1cccc(C(=O)OCC(=O)c2ccc(Cl)cc2Cl)c1	u	-6%	1%	21µM*	1%
CCOC(=O)C1(C)C=C(Nc2cccc(C)c2)C(=O)N1c1ccccc1 (stereo not drawn)	12%	-8%	x	-21%	0%
Cn1nnnc1Sc1ncnc2scc(-c3ccc(C#N)cc3)c12	u	x	-15%	16µM*	-2%
COc1ccc(N(C(=O)Cn2nnc3ccccc32)C(C(=O)NCc2ccccc2)c2ccc(F)cc2)cc1 (stereo not drawn)	-6%	-6%	x	-24%	-1%
CCOC(=O)c1ccc(N2C(=O)c3[nH]nc(-c4ccc(OCC)cc4)c3C2c2cccs2)cc1 (stereo not drawn)	-21%	28%	x	18µM*	5%
Cc1cc2c(s1)c1cnn(Cc3ccc(C)c(F)c3F)c(=O)c1n2C	-2%	x	x	8%	x
Cc1ccc(CNS(=O)(=O)c2ccc3c(c2)n(C)c(=O)n3C)cc1	-2%	7%	13%	21µM*	1%
CC(=O)Nc1ccc(Nc2nc(C)c([N+](=O)[O-])c(Nc3ccccc3)n2)cc1	u	u	8%	16µM*	3%
Cc1ccc(-n2nc3c(=O)n(C(C)C(=O)NCCCc4ccccc4)nc(C)c3c2C)cc1 (stereo not drawn)	21µM*	24%	-14%	10µM*	0%
COc1ccccc1NC(=O)C1=C(C)Nc2nc(SCc3cccc(F)c3)nn2C1c1ccc(C(=O)O)cc1 (stereo not drawn)	1%	0%	-7%	8%	0%
CCC(C(=O)NCc1cccc(C)c1)n1nc(C)c2c(C)n(-c3ccccc3)nc2c1=O (stereo not drawn)	-14%	4%	-5%	21µM*	0%
Cc1ccc2nc(-c3ccc(NC(=O)COC(=O)c4ccco4)cc3)sc2c1	9%	24%	0%	6.5µM*	0%
O=C(OCC#CCSc1nnc(-c2cccc3ccccc23)o1)c1sc(Cl)c(Cl)c1Cl	0%	x	x	26%	x
Nc1c(Cl)ncnc1N/N=C/c1ccc2ccccc2n1	u	-33%	3%	13µM*	u
CCOc1ccc(OCC)c(NS(=O)(=O)c2cc(-c3onc(C)c3C)ccc2OC)c1	9%	5%	x	85%	1%
O=S(=O)(c1ccc(NC2CCCc3ccccc32)nc1)N1CCOCC1 (stereo not drawn)	-13%	-3%	1%	-26%	0%
Cc1cc(Br)ccc1NC(=O)c1c(C)oc2ncnc(N3CCCCC3)c12	-1%	13%	x	-22%	3%
Cc1ccc(/C=C/c2ccc(N(C)C)cc2)[n+](C)c1	10µM*	u	2%	4.1µM*	3%
COc1ccc2oc3cc(Cl)ccc3c(=O)c2c1	x	x	x	x	7.9µM*
CC(=O)c1cc(-c2ccccc2)n(CCC(=O)NCCc2ccccc2)c1C	-3%	2%	x	x	13%
CCC(C)N(C(=O)CSc1ncnc2sccc12)C1CCS(=O)(=O)C1 (stereo not drawn)	-2%	x	-2%	-23%	0%
